According to PubChem BioAssay (Tox21):
A number with no mark means an inactive call. Records with an inconclusive call do not appear. Where a call stands in place of a potency, no number is given. The source made the active and inactive calls. Unless noted, the call rests on the fitted dose curve; in most records, active means well fitted curve in the direction sought with a large enough effect in the repeat runs; inconclusive means weak or mixed curves; inactive means no such curve, though single readings can be large; an effect the other way counts as inactive or inconclusive.

Assays:
[1] = A CellTox Green Cytotoxicity Assay to monitor cytotoxicity in HEK293 cells - 32 hour (AID 1224881); further: nearly all actives have a fitted effect of over 40% in size
How it was run: (§1)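 HEK293 cells premixed with CellTox Green dye were seeded at 600 cells/well and left 5 h at 37 C/5% CO2 before pin transfer of 23 nL compound in DMSO. Fluorescence from dye bound to dead-cell DNA was read during 40 h treatment.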

[2] = A CellTox Green Cytotoxicity Assay to monitor cytotoxicity in HepG2 cells - 0 hour (AID 1224882); further: nearly all actives have a fitted effect of over 35% in size
How it was run: (§2)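 HepG2 cells were seeded together with the CellTox Green dye at 600 cells/well, left 5 h at 37 C/5% CO2, then given compounds in DMSO. Fluorescence from dye bound to dead-cell DNA was read repeatedly over 40 h of treatment at 37 C.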

[3] = A CellTox Green Cytotoxicity Assay to monitor cytotoxicity in HepG2 cells - 32 hour (AID 1224883); further: nearly all actives have a fitted effect of over 50% in size; further: potency means the concentration at half of the fitted maximal effect
How it was run: as §2

[4] = A CellTox Green Cytotoxicity Assay to monitor cytotoxicity in HEK293 cells - 8 hour (AID 1224884); further: nearly all actives have a fitted effect of over 35% in size
How it was run: as §1

[5] = qHTS RealTime-Glo MT Cell Viability Assay in HepG2 cells - 16 hour (AID 1224885); further: nearly all actives have a fitted effect of over 50% in size
How it was run: (§3)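 Viability was tracked continuously by NanoLuc luminescence from prosubstrate reduced by living HepG2 cells, at successive time points over 40 h of compound exposure. Cells with reagent were preincubated 5 h at 37 °C before compound addition.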

[6] = qHTS RealTime-Glo MT Cell Viability Assay in HEK293 cells - 24 hour (AID 1224886); further: nearly all actives have a fitted effect of over 50% in size; further: potency means the concentration at half of the fitted maximal effect
How it was run: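 Viability tracked continuously by luminescence as live cells reduce a prosubstrate for NanoLuc; HEK293 cells preincubated 5 h, compound-treated at 37 C, and read at 0, 8, 16, 24, 32 and 40 h.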

[7] = qHTS RealTime-Glo MT Cell Viability Assay in HEK293 cells - 8 hour (AID 1224887); further: nearly all actives have a fitted effect of over 50% in size; further: potency means the concentration at half of the fitted maximal effect
How it was run: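 HEK293 cells mixed with RealTime-Glo reagents (NanoLuc plus cell-permeant prosubstrate) at 600 cells/well, preincubated 5 h at 37 C/5% CO2, then given 23 nL compound in DMSO. Nonlytic luminescence from viable cells was read at 0, 8, 16, 24, 32 and 40 h.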

[8] = A CellTox Green Cytotoxicity Assay to monitor cytotoxicity in HEK293 cells - 16 hour (AID 1224888); further: nearly all actives have a fitted effect of over 35% in size
How it was run: as §1

[9] = qHTS RealTime-Glo MT Cell Viability Assay in HepG2 cells - 0 hour (AID 1224889); further: nearly all actives have a fitted effect of over 50% in size
How it was run: as §3

[10] = qHTS assay to identify small molecule antagonists of the estrogen receptor alpha (ER-alpha) signaling pathway using the BG1 cell line in the presence of 0.1 nM 17-beta-estradiol - cell viability counter screen (AID 1259241); further: nearly all actives have a fitted effect of over 40% in size; further: potency means the concentration at half of the fitted maximal effect
How it was run: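 Measures cytotoxicity alongside the ER-alpha antagonist readout: VM7Luc4E2 cells, charcoal-stripped serum, 0.1 nM 17beta-estradiol final, 22 hr compound incubation at 37C, CellTiter-Fluor fluorescence.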

[11] = qHTS assay to identify small molecule antagonists of the androgen receptor (AR) signaling pathway using the MDA cell line in the presence of 0.5 nM R1881 - cell viability counter screen (AID 1259242); further: nearly all actives have a fitted effect of over 45% in size
How it was run: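 MDA-kb2 cells (human breast carcinoma, stably carrying MMTV-luciferase reporter) were exposed to compounds with 0.5 nM R1881 (final) for 16 hr at 37C, 0% CO2; viability then read as live-cell protease fluorescence (CellTiter-Fluor, 30 min) in the same wells.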

[12] = biological target: Estrogen receptor (Homo sapiens) (UniProt P03372); experiment: qHTS assay to identify small molecule antagonists of the estrogen receptor alpha (ER-alpha) signaling pathway using the BG1 cell line in the presence of 0.1 nM 17-beta-estradiol (AID 1259244); further: nearly all actives have a fitted effect of over 50% in size; further: potency means the concentration at half of the fitted maximal effect
Sequence of Estrogen receptor (Homo sapiens) (P03372 whole entry, looked up): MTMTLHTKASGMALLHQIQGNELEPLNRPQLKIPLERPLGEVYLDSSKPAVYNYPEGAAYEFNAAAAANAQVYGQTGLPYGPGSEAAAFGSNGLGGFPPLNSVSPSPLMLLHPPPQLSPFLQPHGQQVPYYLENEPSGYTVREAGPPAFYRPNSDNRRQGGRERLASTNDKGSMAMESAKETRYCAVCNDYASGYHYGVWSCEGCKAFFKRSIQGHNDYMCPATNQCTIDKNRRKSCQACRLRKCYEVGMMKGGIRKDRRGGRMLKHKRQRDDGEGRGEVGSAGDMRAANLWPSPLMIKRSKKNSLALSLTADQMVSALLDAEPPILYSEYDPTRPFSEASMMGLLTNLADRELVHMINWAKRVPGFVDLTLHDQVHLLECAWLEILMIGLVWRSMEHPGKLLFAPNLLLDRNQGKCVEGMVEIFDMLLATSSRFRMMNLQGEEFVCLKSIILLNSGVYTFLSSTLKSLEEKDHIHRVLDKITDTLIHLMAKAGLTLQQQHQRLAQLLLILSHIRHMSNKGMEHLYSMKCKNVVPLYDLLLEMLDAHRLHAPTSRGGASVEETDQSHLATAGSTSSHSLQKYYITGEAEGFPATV
How it was run: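 VM7Luc4E2 cells (endogenous full-length ER-alpha, stable 4xERE-luciferase) were grown 5 days in phenol red-free medium with charcoal-stripped FBS, then exposed 22 h at 37C to compounds plus 0.1 nM (final) 17beta-estradiol; ONE-Glo luminescence read-out.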

[13] = qHTS assay to identify small molecule HDAC inhibitors (AID 1259364); further: nearly all actives have a fitted effect of over 45% in size; further: potency means the concentration at half of the fitted maximal effect
How it was run: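 Wild-type HCT-116 cells were plated overnight, exposed to compounds for 2 h at 37 °C, then given HDAC-Glo class I/II luminogenic reagent for 30 min at room temperature before luminescence was read.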

[14] = qHTS assay to identify small molecule HDAC inhibitors - cell viability counter screen (AID 1259365)
How it was run: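 Following a 2hr exposure of overnight-plated wild-type HCT-116 cells to DMSO-delivered compounds, CellTiter-Glo was added and luminescence recorded after 30min at room temperature.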

[15] = qHTS assay to identify small molecule agonists of the sonic hedgehog signaling (Shh) pathway - cell viability counter screen (AID 1259366); further: nearly all actives have a fitted effect of over 50% in size
How it was run: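 After a 4hr attachment at 37C, NIH/3T3 cells bearing an integrated Gli1-driven luciferase reporter were dosed with compounds. Treatment lasted 24hr, with the final hour including CellTiter-Fluor for a fluorescence viability measurement.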

[16] = qHTS assay to identify small molecule antagonists of the sonic hedgehog signaling (Shh) pathway - cell viability counter screen (AID 1259367); further: nearly all actives have a fitted effect of over 55% in size
How it was run: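 After a 4 hr settling period, 3T3 Gli1-Luc cells were treated with DMSO-dissolved chemicals and conditioned medium, kept 24 hr at 37C in 5% CO2, and assayed for viability by CellTiter-Fluor fluorescence following 1 hr reagent incubation.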

[17] = qHTS assay to identify small molecule agonists of the sonic hedgehog signaling (Shh) pathway (AID 1259368; calls by dose curve; further: series mostly up to about 92 µM; nearly all actives have a fitted effect of over 15% in size)
How it was run: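 NIH/3T3-derived 3T3Gli1-Luc cells carrying a stably integrated Gli1 response element–firefly luciferase reporter were plated, left 4 hr at 37 C, then given compounds in DMSO for 24 hr. Luminescence was read 30 min after adding luciferase reagent.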

[18] = A CellTox Green Cytotoxicity Assay to monitor cytotoxicity in HepG2 cells - 8 hour (AID 1224890); further: nearly all actives have a fitted effect of over 45% in size
How it was run: as §2

[19] = biological target: Androgen receptor (Homo sapiens) (UniProt P10275); experiment: qHTS assay to identify small molecule antagonists of the androgen receptor (AR) signaling pathway using the MDA cell line in the presence of 0.5 nM R1881 (AID 1259243); further: nearly all actives have a fitted effect of over 50% in size; further: potency means the concentration at half of the fitted maximal effect
Sequence of Androgen receptor (Homo sapiens) (P10275 whole entry, looked up): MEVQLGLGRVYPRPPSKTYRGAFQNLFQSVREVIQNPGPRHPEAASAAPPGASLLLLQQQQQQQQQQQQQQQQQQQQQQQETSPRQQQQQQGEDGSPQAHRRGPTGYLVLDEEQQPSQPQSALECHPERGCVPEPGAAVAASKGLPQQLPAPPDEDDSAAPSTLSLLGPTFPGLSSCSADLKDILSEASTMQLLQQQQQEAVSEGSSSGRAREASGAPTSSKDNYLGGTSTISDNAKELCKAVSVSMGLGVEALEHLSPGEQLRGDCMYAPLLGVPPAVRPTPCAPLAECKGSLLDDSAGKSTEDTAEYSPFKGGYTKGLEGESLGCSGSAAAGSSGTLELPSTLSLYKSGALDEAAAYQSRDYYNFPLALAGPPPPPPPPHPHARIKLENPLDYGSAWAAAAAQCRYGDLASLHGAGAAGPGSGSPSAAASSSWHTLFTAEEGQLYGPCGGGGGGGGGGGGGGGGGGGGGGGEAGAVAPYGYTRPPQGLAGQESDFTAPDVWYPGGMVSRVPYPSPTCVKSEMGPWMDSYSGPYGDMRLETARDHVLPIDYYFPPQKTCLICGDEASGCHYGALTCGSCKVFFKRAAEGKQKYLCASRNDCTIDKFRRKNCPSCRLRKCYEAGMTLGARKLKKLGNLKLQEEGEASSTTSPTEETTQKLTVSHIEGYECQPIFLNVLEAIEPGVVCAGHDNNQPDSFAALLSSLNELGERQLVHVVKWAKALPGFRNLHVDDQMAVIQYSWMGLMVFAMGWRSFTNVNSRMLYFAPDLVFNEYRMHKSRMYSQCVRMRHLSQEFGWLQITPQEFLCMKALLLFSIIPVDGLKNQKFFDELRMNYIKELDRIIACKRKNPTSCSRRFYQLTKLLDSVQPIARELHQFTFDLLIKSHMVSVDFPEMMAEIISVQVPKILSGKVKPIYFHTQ
How it was run: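 MDA-kb2 human breast carcinoma cells carrying an MMTV-luciferase reporter (AR- and GR-responsive) were plated, rested 5 hr at 37C, dosed with compounds, then stimulated with 0.5 nM R1881 (final) for 16 hr; luminescence was read after ONE-Glo.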

[20] = qHTS assay to identify small molecule phospholipidosis (PLD) inducers (AID 1259344; active means well fitted curve in the direction sought with a large enough effect; an effect the other way counts as inactive or inconclusive)
How it was run: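 HepG2 cells grown on collagen I take up LipidTOX Red while exposed to compound for 24 h; after fixation they are imaged at 20x and pit metrics are extracted.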

SMILES	Potency [1]	Potency [2]	Potency [3]	Potency [4]	Potency [5]	Potency [6]	Potency [7]	Potency [8]	Potency [9]	Potency [10]	Potency [11]	Potency [12]	Potency [13]	Potency [14]	Potency [15]	Potency [16]	Potency [17]	Potency [18]	Potency [19]	outcome [20]
CCC(C)(O)CCC=C(C)C (stereo not given)	inactive	inactive	inactive	inactive	inactive	inactive	inactive	inactive	inactive	inactive	inactive	inactive	inactive	inactive	inactive	inactive	inactive	–	–	–
C=CCNc1nc(NCC=C)nc(N2CCN(C(c3ccc(F)cc3)c3ccc(F)cc3)CC2)n1	inactive	inactive	inactive	inactive	inactive	inactive	inactive	inactive	inactive	inactive	–	11.9 µM (active)	inactive	inactive	inactive	inactive	inactive	inactive	10.6 µM (active)	–
C=CC(C)=CCC=C(C)C	inactive	inactive	inactive	inactive	inactive	inactive	inactive	inactive	inactive	inactive	inactive	–	inactive	inactive	inactive	inactive	inactive	inactive	–	–
OC(CCCN1CCCCC1)(c1ccccc1)c1ccccc1	inactive	inactive	inactive	inactive	inactive	inactive	inactive	inactive	inactive	–	inactive	inactive	–	inactive	inactive	inactive	inactive	inactive	inactive	–
CC1(C)O[C@@H]2C[C@H]3[C@@H]4CCC5=CC(=O)C=C[C@]5(C)[C@H]4[C@@H](O)C[C@]3(C)[C@]2(C(=O)CO)O1	inactive	inactive	inactive	inactive	inactive	inactive	inactive	inactive	–	inactive	inactive	inactive	inactive	inactive	inactive	inactive	inactive	inactive	–	inactive
CCCCN(CCCC)CCCOC(=O)c1ccc(N)cc1	inactive	inactive	inactive	inactive	inactive	inactive	inactive	inactive	inactive	inactive	inactive	–	–	inactive	inactive	inactive	inactive	–	–	inactive
CCNC(=O)N1CCN(CCCC(c2ccc(F)cc2)c2ccc(F)cc2)CC1	inactive	inactive	21.3 µM (active)	inactive	inactive	16.9 µM (active)	16.9 µM (active)	inactive	–	26.6 µM (active)	–	18.8 µM (active)	inactive	inactive	–	inactive	inactive	inactive	–	inactive
CCCCCCCCSCCO	inactive	inactive	43.6 µM (active)	inactive	inactive	inactive	inactive	inactive	inactive	inactive	inactive	–	inactive	inactive	inactive	inactive	inactive	–	inactive	–
Cc1nc2ccccn2c(=O)c1CCN1CCC(C(=O)c2ccc(F)cc2)CC1	inactive	inactive	inactive	inactive	inactive	7.56 µM (active)	8.49 µM (active)	inactive	–	inactive	inactive	–	inactive	inactive	inactive	inactive	inactive	inactive	–	inactive
COC(=O)c1cc(S(N)(=O)=O)ccc1OC	inactive	inactive	inactive	inactive	inactive	inactive	inactive	inactive	–	inactive	inactive	inactive	inactive	inactive	inactive	inactive	inactive	inactive	inactive	–
O=C(CS)OCCOC(=O)CS	inactive	inactive	inactive	inactive	inactive	inactive	inactive	inactive	inactive	inactive	inactive	–	8.63 µM (active)	inactive	inactive	inactive	inactive	inactive	–	–
C[C@@H]1C[C@H]2[C@@H]3CCC4=CC(=O)C=C[C@]4(C)[C@@]3(F)[C@@H](O)C[C@]2(C)[C@H]1C(=O)CO	inactive	inactive	inactive	inactive	inactive	inactive	inactive	inactive	–	inactive	inactive	–	inactive	inactive	inactive	inactive	inactive	inactive	–	–
CC(C)=CC=O	inactive	inactive	inactive	inactive	inactive	inactive	inactive	inactive	–	inactive	inactive	inactive	inactive	inactive	inactive	inactive	inactive	–	inactive	–
CCN(Cc1cccc(S(=O)(=O)O)c1)c1ccc(C(=C2C=CC(=[N+](CC)Cc3cccc(S(=O)(=O)[O-])c3)C=C2)c2ccccc2)cc1	inactive	inactive	inactive	inactive	inactive	inactive	inactive	inactive	–	inactive	inactive	inactive	inactive	inactive	inactive	inactive	inactive	inactive	–	–
COC(OC)(C(=O)c1ccccc1)c1ccccc1	inactive	inactive	inactive	inactive	inactive	inactive	inactive	inactive	–	inactive	inactive	inactive	inactive	inactive	inactive	inactive	inactive	inactive	–	–
